Screening data: PubChem BioAssay, Sanford-Burnham Center for Chemical Genomics
NPR2 activator – GC-B (human) receptor activation; P20594; HEK293-GC-B cells, CNP EC30, cGMP TR-FRET; 0% at EC30 CNP, 100% saturating CNP; activation, % at 10 µM; 370,000 tested, 0.11% active; AID 1920062;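 active = activation at 10 µM reaching about 35% in either raw or pattern-adjusted values, limit read from the data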
Neddylation inh – inhibitors of human cullin neddylation; TR-FRET cullin neddylation, biochemical; P61081+Q13564; inhibition, % at 25 µM; 360,000 tested, 0.58% active; AID 651699; in the data active = inhibition above about 36%
NPR1 activator – GC-A (human) enzyme activation; P16066; HEK293 GC-A cells, cGMP TR-FRET, EC30 ANP; 0% at EC30 ANP, 100% saturating ANP; activation, % at 10 µM; 370,000 tested, 0.14% active; AID 1671463; in the data active = activation above about 40%
NadD block – blocks S. aureus nicotinate mononucleotide adenylyltransferase; purified NadD enzyme, colorimetric absorbance read-out; AID 602399; 360,000 tested, 0.78% active; inhibition, % at 20 µM; in the data active = inhibition above about 26%
NadD conf – NadD (S. aureus) inhibition, single concentration confirmation. inhibition, % at 20 µM. shares compounds with NadD block. 2,000 tested, 13% active. purified S. aureus NadD, colorimetric enzyme assay; in the data active = inhibition mostly above about 42%, no sharp cut-off; inactive = mostly below about 42%
An asterisk follows results filed as active; / = not tested or not shown. Hits are enriched below; roughly 1.5% of the tested compounds scored in any of these assays.

SMILES	NPR2 activator	Neddylation inh	NPR1 activator	NadD block	NadD conf
CS(=O)(=O)Nc1ccccc1C(=O)NCCSCc1ccccc1	2.0	/	0.6	-4.6	/
Cc1csc(NC(=O)c2cc(-c3ccco3)nc3ccccc23)n1	-5.0	-5.5	-13.6	75.3*	52.9*
CCC[C@@H](/C=C/C(=O)OC(C)(C)C)Sc1ccc(N)cc1	-0.8	/	-4.9	/	/
COc1cc(NS(=O)(=O)c2ccc(NC(=S)NC(=O)c3sc4ccccc4c3Cl)cc2)ncn1	5.0	-78.6	2.0	49.6*	14.4
CCOC(=O)c1ccc(N2C=C(C(=O)OC)C(c3ccc(OC)c(O)c3)C(C(=O)OC)=C2)cc1	2.9	11.1	10.2	-9.5	/
O=c1[nH]c(CN2CCN(c3ccc(O)cc3)CC2)nc2scc(-c3ccc(Cl)cc3)c12	3.1	-4.8	6.2	37.0*	22.6
O=C(/C=C/c1cccs1)Nc1cccc(NC(=O)/C=C/c2cccs2)n1	7.5	18.6	-2.7	32.3*	32.8
COC(=O)[C@H](CC(C)C)N1Cc2nnn(Cc3ccccc3)c2-c2ccccc2S1(=O)=O	0.0	/	-3.1	/	/
Cc1ccc(-n2c(O)c(C=Nc3ccccc3-c3n[nH]c(=S)[nH]c3=O)c3ccccc3c2=O)cc1C	2.0	-11.3	-24.1	38.6*	61.9*
CC1C(=O)Nc2ccccc2N1C(=O)c1ccc(F)cc1 (configuration not stated)	-0.8	7.3	3.5	0.2	/
COc1cccc(-n2c(SCC(=O)N3CCc4ccccc43)nnc2-c2c[nH]c3ccccc23)c1	0.5	-5.2	-1.7	38.4*	7.4
Cc1ccc(Nc2c(-c3ccco3)nc3ccccn23)cc1	10.2	/	33.8	-1.2	/
O=C(Nc1ccccc1Cl)C1CCCN(S(=O)(=O)c2cccc3cccnc23)C1 (configuration not stated)	5.6	2.1	-0.5	0.0	/
Oc1ccc(C[C@H]2CNC(=S)N2CC2CCCN2C[C@H](Cc2ccc(O)cc2)N2C[C@H](Cc3ccc(O)cc3)N(CC3CCCCCC3)C2=S)cc1 (some centres not stated)	-1.0	-14.2	0.7	55.4*	40.8
O=C(c1ccco1)N1CCN(C(=O)c2ccc(-c3ccc(Cl)cc3)o2)CC1	3.2	-41.2	5.4	-3.8	/
O=C(c1ccc(F)cc1)N1CCN(c2ccc(N3CCOCC3)nn2)CC1	1.6	/	0.3	-3.9	/
COc1ccc(/C=C2\SC(=O)N(CCC(=O)Nc3ccccc3)C2=O)cc1OC	-23.9	-40.3	-182.3	1.4	/
CCC(C)N(C(=O)Cn1nc(Cc2ccncc2)c2ccccc2c1=O)C(C)CC (configuration not stated)	7.8	/	4.2	/	/
O=C1N/C(=N\N=C\c2ccc3ncccc3c2)SC1Cc1ccc(SC(F)F)cc1 (configuration not stated)	-4.6	7.8	12.2	32.7*	10.4
Oc1ccc(C[C@H]2CN([C@@H](Cc3ccccc3)CN3CCC[C@@H]3CN3C(=S)NC[C@@H]3Cc3ccccc3)C(=S)N2CC2CCCCC2)cc1	0.8	-3.3	3.4	21.7	/
O=C(CSc1nnc(-c2ccccc2)n1-c1ccc(Cl)cc1)Nc1cccc2ccccc12	-12.0	/	-14.8	/	/
Nc1nc2c(ncn2[C@@H]2O[C@H](C(=O)N[C@@H](Cc3ccccc3)C(=O)NCC3CCCCC3)[C@@H](O)[C@H]2O)c(=O)[nH]1	3.0	/	4.0	/	/
C=CCN1[C@@H](CC(C)C)COc2cccc(F)c2S1(=O)=O	-1.3	/	-1.3	/	/
CC(C)[C@@H]1NC(=O)[C@H]2C[C@@]3(c4ccccc4)c4ccccc4N[C@H]3N2C1=O	3.4	/	3.5	/	/
CC(C)C[C@@H](CNCC(=O)[C@H](Cc1c[nH]c2ccccc12)NC(=O)c1[nH]cnc1C(=O)N[C@@H](C)CN)NC(=O)c1nc[nH]c1C(=O)N[C@@H](Cc1ccccc1)C(=O)O	4.9	-5.3	0.2	33.9*	43.3
CC(C)c1cccc(-c2ccc3c(c2)S(=O)(=O)c2cccc(C(=O)NCc4ccco4)c2C3=O)c1	1.8	-27.4	-2.7	33.8*	41.7
CCN(CC)c1ccc(/C=N/NC(=O)c2nnn(-c3nonc3N)c2-c2ccc(C)cc2)cc1	2.6	/	3.0	47.1*	25.2
COc1c(C(C)(C)C)cc(S(=O)(=O)N2c3ccccc3C[C@H]2C)cc1C(C)(C)C	-1.3	/	-6.6	/	/
